A selection: hits, their analogues and other compounds. The true share with any hit is near 2.6%.
Anthrax LT inh – anthrax lethal toxin internalization inhibition. Cells, anthrax lethal toxin internalization, FRET ratio (460/530). Potency, µM (highest dose often 40 µM), inactives show at the highest dose activity change, negative = inhibition, hits mostly inhibitors. actives 0.67% (n = 70,000). AID 912; note: % is set by controls: 0 for no effect and ±100 for the full control effect; nearly all actives have a fitted effect of over 50% in size
AmpC det inh – blocks E. coli AmpC beta-lactamase in presence of detergent; actives 0.09% (n = 71,000); AID 584; Potency, µM (titrated, usually from 28.7 µM), without a hit: at the top dose activity change, negative = inhibition; purified AmpC, nitrocefin hydrolysis with detergent; active = well fitted curve in the direction sought with a large enough effect; inconclusive = small, poorly fitted or top-dose-only effect; note: % is set by controls: 0 for no effect and ±100 for the full control effect
Target sequence (P00811 whole entry, looked up): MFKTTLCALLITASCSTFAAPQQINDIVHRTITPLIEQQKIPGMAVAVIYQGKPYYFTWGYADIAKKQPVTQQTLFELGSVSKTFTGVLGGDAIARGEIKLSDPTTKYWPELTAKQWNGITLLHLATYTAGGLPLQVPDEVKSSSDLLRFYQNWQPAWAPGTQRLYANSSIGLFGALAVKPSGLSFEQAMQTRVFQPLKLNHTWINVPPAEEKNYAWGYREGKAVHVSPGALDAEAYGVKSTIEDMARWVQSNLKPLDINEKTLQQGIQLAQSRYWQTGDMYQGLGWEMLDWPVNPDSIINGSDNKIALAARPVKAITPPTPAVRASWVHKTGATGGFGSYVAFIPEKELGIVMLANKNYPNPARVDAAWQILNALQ
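E. coli AmpC (5.3 nM) in 20 mM phosphate pH 7.0 with 0.01% Triton X-100, preincubated 15 min RT with compound; nitrocefin (2 uL of 800 uM stock) hydrolysis followed by 480 nm absorbance every 20 s over 4 min.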
AmpC nodet inh – blocks E. coli AmpC beta-lactamase in absence of detergent; P00811; AmpC nitrocefin hydrolysis, absorbance 480 nm, no detergent; Potency, µM (series often up to 28.7 µM), for the others: at the top dose activity change, negative = inhibition; actives 1.8% (n = 71,000); AID 585; note: % of control where 0% means no effect
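AmpC, 20 mM phosphate pH 7.0; 15 min cpd preinc, RT; start with nitrocefin (800 uM stock); A480 kinetic read, 20 s intervals, 4 min. No-enzyme wells = negative control.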
SmPrx2 inh – Schistosoma mansoni Prx2 inhibition; actives 0.07% (n = 65,000); S. mansoni Prx2 activity coupled to TGR/GSH (TGR is thioredoxin glutathione reductase), NADPH fluorescence loss, qHTS; Potency, µM
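Coupled assay in which S. mansoni TGR passes NADPH reducing equivalents via glutathione to Prx2, which reduces H2O2. Compounds were preincubated 15 min at room temperature with 25 nM TGR/50 nM Prx2 mix. Kinetic NADPH fluorescence loss (ex 365/em 450 nm) was monitored.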
* = called active by the depositor; ? = inconclusive; . = no result shown; [ ] = another dose, or the depositor's remark. Unless noted, calls come from the whole dose curve. Potency is the fitted concentration of half-maximal effect.

SMILES	Anthrax LT inh	AmpC det inh	AmpC nodet inh	SmPrx2 inh
O=C(NCc1ccc2c(c1)OCO2)c1cccc(C(=O)NCc2ccc3c(c2)OCO3)c1	?	0%	?	.
COC(=O)[C@@]1(Cc2ccc(OC)cc2)[C@H]2c3cc(C(=O)N4CCCC4)n(CCN4CNCC4=O)c3C[C@H]2CN1C(=O)c1ccccc1	?	0%	164%	>57
N#C/C(=C\Nc1ccccn1)C(=O)c1ccco1	-4%[8 µM]	-2%[5.75 µM]	2%[5.75 µM]	>57
C[N+](C)([O-])Cc1cc(-c2ccccc2)ccc1O	-6%[8 µM]	-3%[5.75 µM]	-5%[5.75 µM]	>57
CCCCN1C(=O)C(O)(CC(=O)c2ccco2)c2cc(Br)ccc21 (stereo not drawn)	?	12%	2.5µM*[single pt active]	>57
CCCC(=O)Cl	6%	11%	-5%	.
CN(Cc1ccco1)c1ncnc2ccc(-c3ccccc3C#N)cc12	?	8%	72%	>57
Cc1csc(NC(=O)C(CC(C)C)NS(=O)(=O)c2ccc3c(c2)oc(=O)n3C)n1 (stereo not drawn)	1%	8%	4µM*[single pt active]	>57
Cc1noc(C)c1C(=O)N1CCC2(CC1)CCN(C(c1ccccc1)c1ccccc1)CC2	?	-1%	130%	>57
O=C1O/C(=C\Br)CC[C@@H]1c1cccc2ccccc12	-1%	0%	3%	>26
COc1ccccc1OCCn1cc(C(=O)c2ccco2)c2ccccc21	10µM*	6%	6%	>57
CC(C)(C)c1ccc(/C=C/C(=O)Nc2ccc3c(c2)OCCO3)cc1	4µM*	.	.	.
CCOC(=O)c1nnn(CC(=O)Nc2cc(Cl)ccc2C)c1C(=O)OCC	7.9µM*	-3%	16%	>57
Cc1cccc(NC(=O)NCCN2C(=O)C3C4C=CC(C4)C3C2=O)c1 (stereo not drawn)	-8%	11%	4µM*[single pt active]	>57
C=C[C@@H]1CN2CC[C@@H]1C[C@H]2[C@H](O)c1ccnc2ccccc12	-12%	-2%	-1%	>57
CCOC(=O)N1CCN(c2c(NCC3CCCO3)c(=O)c2=O)CC1 (stereo not drawn)	-6%	5%	4µM*[single pt active]	>57
COc1cc(-c2nc(-c3cccc(C)c3)no2)cc(OC)c1OC	?	-1%	68%	.
NC(=O)c1cccc(S(=O)(=O)N2CC(c3ccccc3)CC2=O)c1 (stereo not drawn)	-13%	14%	4µM*[single pt active]	>57
CCCCOC(=O)Nc1ccc(S(=O)(=O)Nc2cc(C)nc(C)n2)cc1	?	12%	3.2µM*[single pt active]	>57
COc1ccc(NC(=O)Cn2nnc(-c3ccccc3NC(=O)c3ccco3)n2)cc1	-1%	9%	13µM*	>57
O=C(Nc1cccnc1)C(Cc1ccccc1)n1cccc1 (stereo not drawn)	-1%	8%	27%	>57
CCNC(=O)[C@@H]1O[C@@H](n2cnc3c(NCc4ccccc4)ncnc32)[C@@H](O)[C@H]1O	?	-3%	2%	>57
COc1cccc(C2=NOC(C(=O)N3CCc4ccccc4C3)C2)c1 (stereo not drawn)	?	13%	23%	>57
O=c1c(O)c(-c2ccc(O)cc2)oc2cc(O)ccc12	?	2%	?	>57
C=C[C@@H]1CN2CC[C@H]1C[C@H]2[C@@H](O)c1ccnc2ccccc12	?	1%	-2%	>57
SMILES	Anthrax LT inh	AmpC det inh	AmpC nodet inh	SmPrx2 inh
C[C@H](CCC(=O)NN)[C@@H]1CC[C@@H]2[C@H]3CC[C@H]4C[C@@H](O)CC[C@@]4(C)[C@@H]3CC[C@]21C	-9%[8 µM]	-3%[5.75 µM]	-4%[5.75 µM]	>57
COc1cc(=O)n(C)c2c(OC[C@@H](O)C(C)(C)O)cccc12	1%[3.58 µM]	0%[12.8 µM]	0%[12.8 µM]	>57
O=C1c2ccccc2NC(c2ccco2)N1O (stereo not drawn)	-3%	0%	-9%	.
Cc1ccccc1-c1nc(CS(=O)CC(=O)NCCN2CCOCC2)c(C)o1 (stereo not drawn)	-6%	15%	4µM*[single pt active]	>57
Cc1ccc2c(c1)NC(=O)C(CC(=O)NCCCN1CCCCC1C)O2 (stereo not drawn)	-12%	10%	25%	>57
CN1CCN(C2=C(Cl)C(=O)N(c3cccc(Cl)c3)C2=O)CC1	0%	6%	-13%	.
COc1ccc(OC)c(-c2cc(C(=O)Nc3c(C)n(C)n(-c4ccccc4)c3=O)no2)c1	-6%	-2%	36%	7.1*
CC(C)(C)c1cc(C#N)cc(Br)c1OP(=O)(Oc1c(Br)cc(C#N)cc1C(C)(C)C)c1ccccc1	-11%[8 µM]	-2%[5.75 µM]	-4%[5.75 µM]	>57
Cc1ccc(-c2nc(CS(=O)CC(=O)NCCCN3CC(C)CC(C)C3)c(C)o2)cc1 (stereo not drawn)	-7%	14%	4µM*[single pt active]	>57
COc1cccc(NC(=O)Cn2nnc(C(=O)Nc3ccccc3)c2N)c1	7%	0%	-13%	>57
COc1ccccc1S(=O)(=O)Cc1ccc(C(=O)N2CCN(c3ccccn3)CC2)o1	-13%	11%	4µM*[single pt active]	>57
CCCC[C@@H]1C[C@H]1C(NC(=O)c1ccco1)c1ccc(Cl)cc1 (stereo partly drawn)	?	-4%	10µM*[single pt active]	>57
O=C(c1cccc(F)c1)N1CCC2(CCCN(C(c3ccccc3)c3ccccc3)C2)CC1	-2%	-6%	32%	>57
CCOc1ccccc1NC(=O)CCC(=O)Nc1ccc2nc(N3CCN(C)CC3)cc(C)c2c1	13µM*	0%	100%	>57
Cn1c(=O)oc2cc(S(=O)(=O)N3CCC(C(=O)N4CCN(c5ccccc5)CC4)CC3)ccc21	-3%	12%	12%	>57
COCCNC(=O)CS(=O)Cc1nc(-c2ccc(OC)cc2)oc1C (stereo not drawn)	-6%	12%	3.2µM*	>57
COc1ccc2cc(C(=O)Nc3c(C)n(C)n(-c4ccccc4)c3=O)sc(=O)c2c1OC	-6%	10%	2.5µM*[single pt active]	>57
C=C(C)[C@H]1[C@H]2OC(=O)[C@@H]1[C@]1(O)C[C@H]3O[C@]34C(=O)O[C@H]2[C@]14C	1%	2%	-5%	>57
N[C@H](CCl)C(=O)O	0%	-1%	-3%	>57
O=C1c2ccccc2C(Nc2ccc3c(c2)OCCO3)N1c1ccccn1 (stereo not drawn)	?	9%	14%	>57
COc1ccc(CCNc2nc(N3CCCCC3)nc(N3CCCCC3)n2)cc1OC	6.3µM*	-7%	92%	>57
COc1ccccc1-c1cc(N)n(S(=O)(=O)c2ccc(F)c(C)c2)n1	?	8%	20µM*[single pt active]	>57
CC(=O)n1nc(-c2ccco2)nc1SCc1ccccc1	7.9µM*	-2%	?	?
O=C(c1ccco1)N1CCC2(CC1)CN(Cc1cc(C(F)(F)F)cc(C(F)(F)F)c1)C2	-19%	-4%	117%	>57
O=C(C1CCCN(S(=O)(=O)c2cccs2)C1)N1CCC(N2CCCCC2)CC1 (stereo not drawn)	8%	31%	4µM*[single pt active]	>57
C=C(C)COc1ccc(-c2[nH]ncc2Oc2cccc(OC)c2)c(O)c1	?	3%	10µM*	?
O=C(c1ccc2c(=O)n(Cc3ccc4c(c3)OCO4)c(=S)[nH]c2c1)N1CCCCC1	1%	11%	16µM*[single pt active]	>57

Bioassay records: PubChem, National Center for Advancing Translational Sciences (NCATS)
